# Laboratory results reported in publication PMC5540273 (PLoS ONE, 2017).
# What was measured:
# Settings in all cases: concentration: 1 μM, replicates: in singlicate; n = 1
# EIF2AK1 = tested on: EIF2AK1
# EPHA1 = tested on: EPHA1
# EPHA2 = tested on: EPHA2
# EPHA3 = tested on: EPHA3
# EPHA4 = tested on: EPHA4
# EPHA5 = tested on: EPHA5
# EPHA6 = tested on: EPHA6
# EPHA7 = tested on: EPHA7
# EPHA8 = tested on: EPHA8
# EPHB1 = tested on: EPHB1
# 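Also: KINOMEscan kinase panel screen.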
smiles,measurement,setting,value
FC(F)(F)c1ccc(-c2nn3ncccc3c2-c2ccnc(Nc3cccc(C(F)(F)F)c3)n2)cc1 [GW828205],%Inh,EIF2AK1,0%
same,%Inh,EPHA1,34%
same,%Inh,EPHA2,19%
same,%Inh,EPHA3,0%
same,%Inh,EPHA4,81%
same,%Inh,EPHA5,0%
same,%Inh,EPHA6,78%
same,%Inh,EPHA7,0%
same,%Inh,EPHA8,0%
same,%Inh,EPHB1,2%
COc1ccc(-c2oc3ncnc(N)c3c2-c2ccc(OC)cc2)cc1 [SB-589132],%Inh,EIF2AK1,3%
same,%Inh,EPHA1,70%
same,%Inh,EPHA2,19%
same,%Inh,EPHA3,0%
same,%Inh,EPHA4,32%
same,%Inh,EPHA5,0%
same,%Inh,EPHA6,50%
same,%Inh,EPHA7,0%
same,%Inh,EPHA8,9%
same,%Inh,EPHB1,0%
NC(=O)c1sc(-n2cnc3ccccc32)cc1OCc1ccccc1F [GSK1024306],%Inh,EIF2AK1,0%
same,%Inh,EPHA1,2%
same,%Inh,EPHA2,0%
same,%Inh,EPHA3,5%
same,%Inh,EPHA4,0%
same,%Inh,EPHA5,0%
same,%Inh,EPHA6,0%
same,%Inh,EPHA7,0%
same,%Inh,EPHA8,19%
same,%Inh,EPHB1,0%
C[C@@H]1CCN(C(=O)CO)C[C@@H]1N(C)c1ncnc2[nH]ccc12,%Inh,EIF2AK1,5%
same,%Inh,EPHA1,8%
same,%Inh,EPHA2,0%
same,%Inh,EPHA3,0%
same,%Inh,EPHA4,0%
same,%Inh,EPHA5,2%
same,%Inh,EPHA6,0%
same,%Inh,EPHA7,0%
same,%Inh,EPHA8,0%
same,%Inh,EPHB1,9%
N#Cc1ccc(Oc2ccc(Nc3ncnc4cc[nH]c34)cc2Cl)cc1,%Inh,EIF2AK1,5%
same,%Inh,EPHA1,1%
same,%Inh,EPHA2,0%
same,%Inh,EPHA3,0%
same,%Inh,EPHA4,23%
same,%Inh,EPHA5,0%
same,%Inh,EPHA6,23%
same,%Inh,EPHA7,2%
same,%Inh,EPHA8,1%
same,%Inh,EPHB1,5%
